Screening results as filed in PubChem.
Tg IFNy HTS = T. gondii growth inhibition with IFN-gamma, primary screen, cell-based | Toxoplasma gondii growth in IFN-gamma-treated host cells; stronger effect = lower value | activity change, negative = inhibition, % (concentration not given with the values) | 3.8% of 69,000 active | AID 1259416, 2018; in the data active = activity change below about -70%, passing the limit was not always enough;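 also: host cells are HeLa cells infected with Toxoplasma gondii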
* hit, by the source's call; ! = not confirmed by another sample. Shown is part of a subset that was picked to be rich in hits.

SMILES	Tg IFNy HTS
C/C=C/CC(=O)Nc1cc(C)ccc1NC(=O)CCCC	-13.6
CCn1c(=O)c(-c2nc(-c3ccc(C)c(C)c3)no2)c(O)c2ccccc21	18.5
Cc1nn(-c2ccc(F)cc2)c(C)c1CNC(=O)COc1ccc2c(c1)OCO2	41.0
Cc1onc(C(C)C)c1C(=O)N1CCC(c2cc(C(F)(F)F)c3c(N)[nH]nc3n2)CC1	-75.3*
CCOC(=O)c1cnc(N2CCOCC2)nc1N	184.7
Cc1ccc(Nc2nc(N)nc(CSc3nc4ccccc4s3)n2)cc1	-64.3
Cc1cc(NC(=O)c2ccccc2)no1	78.8
COc1ccc(Br)cc1-c1nc(Cn2nnc(C(=O)Nc3ccccc3F)c2C)c(C)o1	48.3
COc1ccccc1-c1noc(CCC(=O)Nc2ccc3c(c2)n(C)c(=O)n3C)n1	-1.7
COc1ccc(-c2cc(C)nc(C3CCNCC3)n2)cc1	-39.8
O=C(C1CNCCN1C(=O)CCc1cccnc1)N1CCOCC1 (configuration not stated)	-3.7
CCS(=O)(=O)N1CCC(c2nc3ccc(-c4ccncc4)cn3n2)CC1	41.4
C[C@]12CC[C@@H]3c4ccc(O)cc4CC[C@H]3[C@@H]1C[C@@H](O)[C@@H]2O	16.6
Cc1cc(C#N)cc(C)c1Oc1nc(Nc2ccc(C#N)cc2)nc(N)c1Br	-85.6*
Cc1cc(C)c(C#N)c(Nc2cc(C(F)(F)F)ccc2Cl)n1	-44.5
O=c1c(-c2ccc(O)cc2)coc2cc(O)cc(O)c12	80.2
CCC1=NC2(CCC(C(=O)N3CCN(c4ccccn4)CC3)CC2)C(=O)N1CC1CC1 (configuration not stated)	8.8
Cc1cccc(-c2nc(CN3CCc4c(sc5c4CCCC5)C3c3ccccc3)c(C)o2)c1 (configuration not stated)	-35.4
C=CCNC(=O)c1ccc(-c2ccc(F)c(CO)c2)o1	44.6
Cc1ccc(N2CCOCC3(CCCN(C(=O)NC(C)C)C3)C2)nn1 (configuration not stated)	9.6
Cc1cccc(NC(=O)Nc2ccc(-c3nc(-c4ccc(C)cc4C)co3)cc2)c1	-31.3
O=C(c1ccco1)N1CCc2ncnc(NC3CC3)c2CC1	-86.0*
c1ccc(-c2cc3c(N4CCc5ccccc54)ncnc3s2)cc1	-42.7
CCN1C(=O)CCc2cc(NS(=O)(=O)Cc3cccc(Cl)c3)ccc21	-34.0
Cc1nn(CCO)cc1CN(C)Cc1cc(-c2ccccc2)no1	6.8
SMILES	Tg IFNy HTS
Cn1ccc2cc(S(=O)(=O)N3CCCC(C(=O)N4CCN(c5ccccn5)CC4)C3)ccc21 (configuration not stated)	88.6
COc1ccc(NC(=O)COc2nc(C)nc3ccccc23)cc1	17.6
COc1ccc2nc(Cl)c(CNCc3ccccc3F)c(N3CCOCC3)c2c1	-99.4*
COc1cccc(CNC(=O)c2nc(-c3ccc(C)cc3)n3c2CCCCC3)c1	-107.9*
CNC(=O)CCN(C)c1nc(C)cc(C2CCC2)n1	1.8
O=S(=O)(c1ccc(F)c(Cl)c1)N1CCc2nc(-c3ccccc3)sc2C1	16.3
CC1=C(C(=O)NCCCN2CCC(N3CCCCC3)CC2)C2(CCCCC2)OC1=O	18.0
CCCNC(=O)N[C@@H]1C=C[C@H](CC(=O)N2CCN(C)CC2)O[C@H]1CO	-32.8
COc1ccccc1-c1cc(C(=O)Nc2cccc(CCc3ccncc3)c2)[nH]n1	-91.8*
Cc1cc(Nc2ccccn2)cc(C2CCCN(C(=O)c3n[nH]c4c3CCCCCC4)C2)n1 (configuration not stated)	-85.6*
CN(C)CC1(O)CCCN(C(=O)CCOc2ccccc2)C1 (configuration not stated)	4.8
COc1ccc(C(N)CC(=O)N2CCC(O)(c3ccc(C)cn3)CC2)cc1OC (configuration not stated)	4.6
C[C@@H]1CCCCO[C@H](CN(C)C(=O)Nc2ccc(C(F)(F)F)cc2)[C@H](C)CN([C@H](C)CO)C(=O)c2cc(NS(=O)(=O)c3cn(C)cn3)ccc2O1	-82.6*
O=C(Cn1cc(NC(=O)c2ccccn2)cn1)Nc1ccccc1CN1CCCC1	5.4
Cc1ccc2c(c1)c(CNC(C)CCn1cccn1)nn2C (configuration not stated)	-6.8
CC(C)c1cc(C(=O)Nc2ccc(Cn3cncn3)cc2)cs1	106.6
CCN1CCC2(CN(CCOC)CC23CCN(S(=O)(=O)c2cccs2)CC3)C1=O (configuration not stated)	8.7
O=C1C(c2c(O)[nH]c3ccccc23)=Nc2ccccc21	-3.3
Cc1noc(C)c1CN(C)Cc1cc2n(n1)CCNC2	5.9
COc1ccccc1C(=O)N1CCN(Cc2cnc(-c3ccco3)nc2)CC1	0.0
Cn1cnc(S(=O)(=O)N2CCC(Cc3cccc(C(=O)O)c3)C2)c1 (configuration not stated)	-1.5
Cc1cccc(-c2nc(Cn3nnc(C(=O)NCc4ccc(F)c(Cl)c4)c3C)c(C)o2)c1	-93.3*
CC(C)Cc1ccc(C(=O)C(C)N2CCN(c3ccc(C(F)(F)F)cn3)CC2)cc1 (configuration not stated)	-42.7
N#Cc1ccc(-c2ccc3c(c2)[C@@H]2[C@@H](CCN2C(=O)C2CCCCC2)[C@H](CO)N3)cc1	-62.8
Cc1ccc(CNC(=O)Cn2ncc3c(N4CCN(c5ccccc5)CC4)ncnc32)cc1	-15.4
